The campaign covered roughly 16,000 compounds. About 2,600 (16%) were called active. Not shown: some 20% with an inconclusive outcome. Only a selection was taken, and actives are over-represented in it overall. Values without a mark were called inactive. The call rests on the fitted dose curve; in most records, active means well fitted curve in the direction sought with a large enough effect; inconclusive means small, poorly fitted or top-dose-only effect, or effect the other way; inactive means no such curve, though single readings can be large or run the other way.
molecular target: Cytochrome P450 2D6 (Homo sapiens) (UniProt P10635); experiment: Cytochrome panel assay with activity outcomes; settings: recombinant CYP, pro-luciferin dealkylation, luminescence, p450-cyp2d6; series mostly up to 57.1 µM; activity, negative = inhibition: at the top concentration
On the % scale 0 is the no-effect control and ±100 the full control effect.

Sequence of Cytochrome P450 2D6 (Homo sapiens) (P10635 whole entry, looked up): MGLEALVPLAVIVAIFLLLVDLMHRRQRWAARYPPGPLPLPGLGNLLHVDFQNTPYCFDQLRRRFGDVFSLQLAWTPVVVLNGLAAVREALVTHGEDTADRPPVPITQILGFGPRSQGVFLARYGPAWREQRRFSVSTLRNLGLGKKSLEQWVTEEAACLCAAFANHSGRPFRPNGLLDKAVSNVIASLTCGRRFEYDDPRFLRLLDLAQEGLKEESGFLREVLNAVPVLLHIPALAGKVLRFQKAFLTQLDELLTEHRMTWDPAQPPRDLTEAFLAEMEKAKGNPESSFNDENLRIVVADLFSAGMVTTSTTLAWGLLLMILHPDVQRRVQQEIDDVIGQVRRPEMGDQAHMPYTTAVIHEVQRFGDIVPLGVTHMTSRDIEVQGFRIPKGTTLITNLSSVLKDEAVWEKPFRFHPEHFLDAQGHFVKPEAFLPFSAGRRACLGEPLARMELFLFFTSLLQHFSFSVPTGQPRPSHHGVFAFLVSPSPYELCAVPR

| Compound | activity, negative = inhibition | AC50 |
| --- | --- | --- |
| O=C1CN=C(c2cccs2)c2c(sc3c2CCCC3)N1 |  | 1 µM (active) |
| N[C@H](CCl)C(=O)O | 4.24% |  |
| c1cnc(N2CC[C@@]3(CCCNC3)C2)nc1 |  | 7.94 µM (active) |
| COc1ccc(-n2nc(C(F)(F)F)cc2-c2ccc(Cl)cc2)cc1 | 0.773% |  |
| CN1C(=O)C(C2c3ccccc3C(=O)N2Cc2ccc([N+](=O)[O-])cc2)C(=O)N(C)C1=O (stereo not given) | -17.5% |  |
| O=C(CCCN1CCC(n2c(=O)[nH]c3ccccc32)CC1)c1ccc(F)cc1 |  | 6.31 µM (active) |
| CC[C@@]1(O)C(=O)OCc2c1cc1n(c2=O)Cc2cc3c(NC(=O)CN)cccc3nc2-1 | 3.66% [at 11.4 µM] |  |
| C/C(O)=C(/C#N)C(=O)Nc1cc(Br)ccc1Br | 2.34% |  |
| C=CCN1C[C@H](C)N([C@@H](c2ccccc2)c2ccc(C(=O)N(CC)CC)cc2)C[C@H]1C | -15.7% |  |
| CN1CCc2cc(O)cc3c2[C@H]1Cc1ccc(O)c(O)c1-3 |  | inactive |
| CCOC(=O)c1cncn1[C@@H](C)c1ccccc1 | -4.3% [at 25.6 µM] |  |
| CS(=O)c1ccc(-c2nc(-c3ccc(F)cc3)c(-c3ccncc3)[nH]2)cc1 (stereo not given) | 8.63% |  |
| C[N+]1(C)CCO[C@](O)(c2ccc(-c3ccc([C@]4(O)C[N+](C)(C)CCO4)cc3)cc2)C1 | 6.78% [at 25.6 µM] |  |
| CCn1c(O)c(C(c2ccccn2)c2c(O)n(CC)c(=S)[nH]c2=O)c(=O)[nH]c1=S | 2.86% |  |
| N/C(=N\N=C/c1ccc(-c2ccc(O)c(C(=O)O)c2)o1)N[N+](=O)[O-] | -7.29% |  |
| C[C@@H]1O[C@H](C[N+](C)(C)C)CS1 | 4.31% |  |
| COc1cc(CN2CCN(C(=O)COc3ccccc3)CC2)cc(OC)c1OC | -3.69% |  |
| Cc1cc2c(C(F)(F)F)cc(=O)oc2c2c1NCCC2 | -6.37% |  |
| CN(N=O)C(=O)N[C@H]1[C@@H](O)[C@H](O)[C@H](CO)O[C@@H]1O | -1.92% [at 25.6 µM] |  |
| CCCc1cc2c(n1CCO)C(C)C1CN(C(=O)c3ccccc3)C(C)(C(=O)OC)C21 (stereo not given) | -9.47% |  |
| CN1C2C=C3C(C#N)=C(N)C(C#N)(C#N)[C@H](c4c(F)cccc4F)[C@H]3C1CC2 (stereo not given in full) | -27.7% |  |
| CN(C(=O)Cc1ccccc1)[C@H](CN1CCCC1)c1ccccc1 |  | 3.16 µM (active) |
| CO[C@@H]1CC=C2CCN3CCC4=C(CC(=O)OC4)[C@]23C1 |  | inactive |

| Compound | activity, negative = inhibition | AC50 |
| --- | --- | --- |
| O=C(Oc1ccccc1)N1CCC2(CCN(Cc3ccncc3)CC2)CC1 | -7.62% |  |
| NCC1(CC(=O)O)CCCCC1 |  | inactive |
| Oc1cccc2cccnc12 | 8.63% [at 11.4 µM] |  |
| COCCNC(=S)N1C2CCC1CC(NC(=O)NC13CC4CC(CC(C4)C1)C3)C2 (stereo not given) | 5.78% |  |
| C[C@@]12CCC(=O)C=C1C=C[C@H]1[C@H]3CC[C@](O)(CCC(=O)O)[C@]3(C)CC[C@@H]12 | 2.47% [at 25.6 µM] |  |
| C[C@]1(C(=O)O)[C@@H]2CC[C@@H](O2)[C@@]1(C)C(=O)O | -0.463% |  |
| CC(C)c1ccc(C(c2c(O)c3ccccc3oc2=O)c2c(O)c3ccccc3oc2=O)cc1 | 2.43% [at 11.4 µM] |  |
| CC[N+](CC)(CCCNC1=CC(=O)C(NCCC[N+](CC)(CC)Cc2ccccc2)=CC1=O)Cc1ccccc1 | -11.7% |  |
| C=C[C@@H]1CN2CC[C@H]1C[C@H]2[C@H](O)c1ccnc2ccccc12 |  | 3.98 µM (active) |
| Fc1ccccc1CCNCc1cccc(Cl)c1Cl |  | 0.0794 µM (active) |
| Cc1ccccc1-n1c(O)c(C=Nc2ccc(N(C)C)cc2)c(=O)[nH]c1=O | -6.05% |  |
| Cc1cc(C)c(-n2c(O)c(C=NCCN3CCOCC3)c(=O)[nH]c2=O)c(C)c1 | 4.79% |  |
| CCOC(=O)N1CCC(NC(=O)CCc2nc(C3=CCN(C)CC3)no2)CC1 | 1.28% |  |
| O[C@@H](c1cc(-c2ccccc2)nc2c1ccc1ccccc12)[C@@H]1CCCCN1 |  | 3.16 µM (active) |
| CCCCn1c(N)c(C(=O)NCc2cccs2)c2nc3ccccc3nc21 |  | 20 µM (active) |
| CC[C@@H](CO)Nc1nc(NCc2ccccc2)c2ncn(C(C)C)c2n1 |  | 31.6 µM (active) |
| CN(C)CCCc1c[nH]c2ccccc12 | -8.71% [at 11.4 µM] |  |
| Cc1ccc(N=Nc2c(O)[nH]c(=O)[nH]c2=O)c([N+](=O)[O-])c1 | -25.8% |  |
| Cn1c(O)c(C(c2ccccn2)c2c(O)n(C)c(=S)n(C)c2=O)c(=O)n(C)c1=S | 16.6% |  |
| CC[N+](CC)(CC)CCOc1cccc(OCC[N+](CC)(CC)CC)c1OCC[N+](CC)(CC)CC | 2.95% |  |
| Nc1nnnn1CCO | 3.8% [at 11.4 µM] |  |
| CCCCCCN=Cc1c(O)n(C)c(=O)n(C)c1=O | -19% |  |
